From PubChem BioAssay AID1159580 (chemical genetic matrix, 2015)
About 2,000 (36%) of roughly 5,500 compounds were called active. Roughly 18% stayed inconclusive and do not appear here. No stated cut-off is given here; in the data, active means normalized growth mostly below about 0.91 (no sharp cut-off); inconclusive means no clear call, values can overlap the other calls; inactive means mostly above about 0.92. The list shows a part of the results.

Experiment: chemical genetic growth profiling, strain panel (AID 1159580);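 further: tested at 20 µM; growth read once vehicle control cultures reached saturation at 30 °C; 1 = growth at the plate median or of vehicle wells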
Settings: growth OD
[1] = S. cerevisiae deletion strains, locus YAL013W, strain DEP1, stronger effect = lower value
[2] = S. cerevisiae deletion strains, locus YBR229C, strain ROT2, stronger effect = lower value
[3] = S. cerevisiae deletion strains, locus YDL101C, strain DUN1, stronger effect = lower value
[4] = S. cerevisiae deletion strains, locus YDR150W, strain NUM1, stronger effect = lower value
[5] = S. cerevisiae deletion strains, locus YEL061C, strain CIN8, stronger effect = lower value
[6] = S. cerevisiae deletion strains, locus YGR078C, strain PAC10, stronger effect = lower value
[7] = S. cerevisiae deletion strains, locus YHR030C, strain SLT2, stronger effect = lower value
[8] = S. cerevisiae deletion strains, locus YJR043C, strain POL32, stronger effect = lower value
[9] = S. cerevisiae deletion strains, locus YJR075W, strain HOC1, stronger effect = lower value
[10] = S. cerevisiae deletion strains, locus YLR039C, strain RIC1, stronger effect = lower value
[11] = S. cerevisiae deletion strains, locus YLR262C, strain YPT6, stronger effect = lower value
[12] = S. cerevisiae deletion strains, locus YMR263W, strain SAP30, stronger effect = lower value
[13] = S. cerevisiae deletion strains, locus YNL153C, strain GIM3, stronger effect = lower value
[14] = S. cerevisiae deletion strains, locus YNL322C, strain KRE1, stronger effect = lower value
[15] = S. cerevisiae deletion strains, locus YOL006C, strain TOP1, stronger effect = lower value
[16] = S. cerevisiae deletion strains, locus YPL055C, strain LGE1, stronger effect = lower value
[17] = S. cerevisiae deletion strains, locus YPL241C, strain CIN2, stronger effect = lower value
[18] = S. cerevisiae strains, strain wild type, stronger effect = lower value

Measured: normalized growth

CSc1nc(N)nc(N2CCCCC2)n1
inactive: [1] 1 | [2] 1 | [3] 1 | [4] 0.982 | [5] 1 | [6] 1 | [7] 0.951 | S. cerevisiae deletion strains, locus YHR087W, strain rtc3, stronger effect = lower value 1 | [8] 1 | [9] 1 | [10] 1.01 | S. cerevisiae deletion strains, locus YLR058C, strain SHM2 (second series), stronger effect = lower value 1.02 | S. cerevisiae deletion strains, locus YLR085C, strain ARP6, stronger effect = lower value 0.936 | [11] 1.02 | S. cerevisiae deletion strains, locus YML094W, strain GIM5, stronger effect = lower value 0.944 | S. cerevisiae deletion strains, locus YMR219W, strain ESC1, stronger effect = lower value 1.01 | [12] 1.02 | [13] 0.99 | S. cerevisiae deletion strains, locus YNL298W, strain CLA4 (second series), stronger effect = lower value 1.02 | [14] 1 | S. cerevisiae deletion strains, locus YNR030W, strain Alg12, stronger effect = lower value 1.01 | [15] 0.812 | [16] 0.939 | [17] 0.935 | S. cerevisiae deletion strains, locus YPR135W, strain CTF4, stronger effect = lower value 0.946 | [18] 1.01

CNC(=O)[C@H]1O[C@@H](n2cnc3c(NCc4ccc(N)cc4)ncnc32)C(O)[C@H]1O (stereo not given in full)
inactive: [1] 0.978 | S. cerevisiae deletion strains, locus YAL040C, strain CLN3, stronger effect = lower value 0.991 | S. cerevisiae deletion strains, locus YER002W, strain NOP16, stronger effect = lower value 1.02 | [6] 0.986 | S. cerevisiae deletion strains, locus YNL175C, strain NOP13, stronger effect = lower value 1.02 | S. cerevisiae deletion strains, locus YNL197C, strain WHI3, stronger effect = lower value 1.01 | S. cerevisiae deletion strains, locus YNL224C, strain SQS1, stronger effect = lower value 1.02 | S. cerevisiae deletion strains, locus YOR083W, strain WHI5 (second series), stronger effect = lower value 0.995

NCC1OC(OC2C(CO)OC(OC3C(O)C(N)CC(N)C3OC3OC(CO)C(O)CC3N)C2O)C(N)C(O)C1OC1OC(CO)C(O)C(O)C1O (stereo not given)
inactive: [1] 0.997 | S. cerevisiae deletion strains, locus YBR021W, strain FUR4, stronger effect = lower value 1.17 | [2] 0.999 | S. cerevisiae deletion strains, locus YCL029C, strain bik1, stronger effect = lower value 0.977 | S. cerevisiae deletion strains, locus YDL035C, strain GPR1, stronger effect = lower value 0.996 | S. cerevisiae deletion strains, locus YDL074C, strain BRE1, stronger effect = lower value 0.993 | [3] 0.992 | S. cerevisiae deletion strains, locus YDL134C, strain PPH21, stronger effect = lower value 1.01 | S. cerevisiae deletion strains, locus YDL185W, strain tfp1, stronger effect = lower value 0.958 | S. cerevisiae deletion strains, locus YDL192W, strain arf1, stronger effect = lower value 0.984 | S. cerevisiae deletion strains, locus YDR101C, strain arx1, stronger effect = lower value 0.978 | [4] 0.991 | S. cerevisiae deletion strains, locus YDR162C, strain NBP2, stronger effect = lower value 0.992 | S. cerevisiae deletion strains, locus YDR318W, strain mcm21, stronger effect = lower value 0.997 | S. cerevisiae deletion strains, locus YDR388W, stronger effect = lower value 0.998 | S. cerevisiae deletion strains, locus YDR502C, strain sam2, stronger effect = lower value 0.988 | [5] 0.995 | S. cerevisiae deletion strains, locus YER110C, stronger effect = lower value 0.986 | S. cerevisiae deletion strains, locus YER155C, strain BEM2, stronger effect = lower value 0.995 | S. cerevisiae deletion strains, locus YER167W, strain BCK2, stronger effect = lower value 0.997 | S. cerevisiae deletion strains, locus YGL078C, strain dbp3, stronger effect = lower value 0.997 | S. cerevisiae deletion strains, locus YGL086W, strain mad1, stronger effect = lower value 1.01 | S. cerevisiae deletion strains, locus YGL248W, strain PDE1, stronger effect = lower value 0.996 | [6] 0.974 | S. cerevisiae deletion strains, locus YGR135W, strain pre9, stronger effect = lower value 0.993 | S. cerevisiae deletion strains, locus YGR229C, strain SMI1, stronger effect = lower value 0.991 | S. cerevisiae deletion strains, locus YGR252W, strain gcn5, stronger effect = lower value 1.18 | [7] 0.993 | S. cerevisiae deletion strains, locus YHR079C, strain IRE1 (second series), stronger effect = lower value 0.986 | S. cerevisiae deletion strains, locus YHR094C, strain hxt1, stronger effect = lower value 0.975 | S. cerevisiae deletion strains, locus YHR129C, strain ARP1, stronger effect = lower value 0.988 | S. cerevisiae deletion strains, locus YHR200W, strain rpn10, stronger effect = lower value 0.993 | S. cerevisiae deletion strains, locus YIL066C, strain RNR3, stronger effect = lower value 0.987 | S. cerevisiae deletion strains, locus YIL073C, strain SPO22, stronger effect = lower value 0.899 | S. cerevisiae deletion strains, locus YIL125W, strain kgd1, stronger effect = lower value 0.995 | S. cerevisiae deletion strains, locus YIR030C, strain dcg1, stronger effect = lower value 0.988 | S. cerevisiae deletion strains, locus YJL095W, strain BCK1, stronger effect = lower value 0.982 | S. cerevisiae deletion strains, locus YJL134W, strain LCB3, stronger effect = lower value 0.992 | S. cerevisiae deletion strains, locus YJL168C, strain set2, stronger effect = lower value 0.986 | S. cerevisiae deletion strains, locus YJL187C, strain SWE1 (second series), stronger effect = lower value 0.988 | [8] 0.992 | [9] 0.98 | S. cerevisiae deletion strains, locus YKL009W, strain mrt4, stronger effect = lower value 0.976 | S. cerevisiae deletion strains, locus YKL068W, stronger effect = lower value 0.978 | S. cerevisiae deletion strains, locus YKL085W, strain MDH1 (second series), stronger effect = lower value 0.983 | S. cerevisiae deletion strains, locus YKL085W, strain MDH1, stronger effect = lower value 0.983 | S. cerevisiae deletion strains, locus YKL190W, strain CNB1, stronger effect = lower value 0.995 | S. cerevisiae deletion strains, locus YKR001C, strain vps1, stronger effect = lower value 0.991 | [10] 0.944 | S. cerevisiae deletion strains, locus YLR058C, strain SHM2, stronger effect = lower value 0.999 | S. cerevisiae deletion strains, locus YLR102C, strain apc9, stronger effect = lower value 0.997 | [11] 0.916 | S. cerevisiae deletion strains, locus YLR268W, strain sec22, stronger effect = lower value 0.962 | S. cerevisiae deletion strains, locus YLR330W, strain CHS5, stronger effect = lower value 0.985 | S. cerevisiae deletion strains, locus YLR342W, strain FKS1 (second series), stronger effect = lower value 1.07 | S. cerevisiae deletion strains, locus YLR371W, strain rom2, stronger effect = lower value 0.986 | S. cerevisiae deletion strains, locus YLR418C, strain cdc73, stronger effect = lower value 1 | S. cerevisiae deletion strains, locus YML016C, strain PPZ1, stronger effect = lower value 1.01 | S. cerevisiae deletion strains, locus YML032C, strain rad52, stronger effect = lower value 0.981 | S. cerevisiae deletion strains, locus YML124C, strain tub3, stronger effect = lower value 1.01 | S. cerevisiae deletion strains, locus YMR078C, strain ctf18, stronger effect = lower value 0.993 | S. cerevisiae deletion strains, locus YMR223W, strain ubp8, stronger effect = lower value 1.03 | [12] 0.985 | S. cerevisiae deletion strains, locus YMR307W, strain GAS1, stronger effect = lower value 1.11 | S. cerevisiae deletion strains, locus YNL067W, strain RPL9B, stronger effect = lower value 0.976 | S. cerevisiae deletion strains, locus YNL128W, strain TEP1, stronger effect = lower value 0.994 | [13] 0.988 | S. cerevisiae deletion strains, locus YNL233W, strain BNI4, stronger effect = lower value 1 | S. cerevisiae deletion strains, locus YNL250W, strain rad50, stronger effect = lower value 1 | S. cerevisiae deletion strains, locus YNL271C, strain bni1, stronger effect = lower value 0.985 | S. cerevisiae deletion strains, locus YNL298W, strain CLA4, stronger effect = lower value 0.984 | S. cerevisiae deletion strains, locus YNL307C, strain MCK1, stronger effect = lower value 1 | [14] 0.995 | S. cerevisiae deletion strains, locus YNR052C, strain pop2, stronger effect = lower value 0.991 | [15] 0.948 | S. cerevisiae deletion strains, locus YOL012C, strain htz1 1.18 | S. cerevisiae deletion strains, locus YOL147C, strain pex11, stronger effect = lower value 0.998 | S. cerevisiae deletion strains, locus YOR061W, strain CKA2, stronger effect = lower value 0.997 | S. cerevisiae deletion strains, locus YOR069W, strain VPS5, stronger effect = lower value 1 | S. cerevisiae deletion strains, locus YOR136W, strain idh2, stronger effect = lower value 0.986 | S. cerevisiae deletion strains, locus YOR144C, strain elg1, stronger effect = lower value 0.985 | S. cerevisiae deletion strains, locus YOR184W, strain ser1, stronger effect = lower value 0.97 | S. cerevisiae deletion strains, locus YOR316C, strain cot1, stronger effect = lower value 0.965 | [16] 0.966 | [17] 0.997 | S. cerevisiae deletion strains, locus YPR119W, strain clb2, stronger effect = lower value 0.999 | S. cerevisiae deletion strains, locus YPR141C, strain kar3, stronger effect = lower value 0.985 | S. cerevisiae deletion strains, locus YPR163C, strain tif3, stronger effect = lower value 0.983 | S. cerevisiae deletion strains, locus YPR167C, strain met16, stronger effect = lower value 0.981 | S. cerevisiae deletion strains, strain wtn01, stronger effect = lower value 0.954 | [18] 1
